From PubChem BioAssay
Hits are enriched below; roughly 6.2% of the tested compounds scored in any of these assays.
AHR act: AHR activators, primary screen, cell-based, luminescence, luciferase reporter, human; 2.5% of 320,000 active; activation, % at 5 µM; AID 2796, 2010; AHR-responsive luciferase reporter cells; Aryl hydrocarbon receptor (Homo sapiens), P35869; in the data active means activation above about 47%
Target sequence (P35869 whole entry, looked up): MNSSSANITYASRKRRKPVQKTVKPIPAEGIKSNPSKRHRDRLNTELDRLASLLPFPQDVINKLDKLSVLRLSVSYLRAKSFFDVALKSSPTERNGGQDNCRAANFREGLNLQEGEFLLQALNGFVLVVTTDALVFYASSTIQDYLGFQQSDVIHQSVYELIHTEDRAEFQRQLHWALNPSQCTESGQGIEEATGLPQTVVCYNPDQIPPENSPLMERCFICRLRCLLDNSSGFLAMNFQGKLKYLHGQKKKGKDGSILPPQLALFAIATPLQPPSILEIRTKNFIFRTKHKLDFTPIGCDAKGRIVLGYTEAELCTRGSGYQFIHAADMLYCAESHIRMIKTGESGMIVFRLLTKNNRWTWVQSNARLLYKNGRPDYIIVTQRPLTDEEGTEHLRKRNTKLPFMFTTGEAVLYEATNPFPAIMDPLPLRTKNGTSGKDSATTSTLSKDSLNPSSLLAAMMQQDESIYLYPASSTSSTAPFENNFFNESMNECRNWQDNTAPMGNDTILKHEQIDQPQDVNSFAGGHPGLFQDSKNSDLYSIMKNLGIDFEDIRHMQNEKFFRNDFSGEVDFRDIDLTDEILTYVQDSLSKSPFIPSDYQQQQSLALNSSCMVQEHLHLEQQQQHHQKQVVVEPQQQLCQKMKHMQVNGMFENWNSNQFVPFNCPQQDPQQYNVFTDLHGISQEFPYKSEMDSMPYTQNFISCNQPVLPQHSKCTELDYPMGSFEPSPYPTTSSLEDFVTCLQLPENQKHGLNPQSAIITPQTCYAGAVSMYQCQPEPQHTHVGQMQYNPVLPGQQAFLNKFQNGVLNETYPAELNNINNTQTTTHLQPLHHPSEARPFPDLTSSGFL
Cardio protect: cardioprotection against H2O2-induced cell death, primary screen, uHTS, H9c2 cells, ATPLite luminescence; H9c2 cardiomyocytes, H2O2 injury protection, 2 h; protection from H2O2 cell death, % at 20 µM; 0.63% of 360,000 active;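 active means compounds giving at least 50% protection of heart cells from peroxide-induced death in the single-dose screen, raw or plate-pattern-corrected value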
NR3A LBD binder: binders of NR3A ligand-binding domain, primary screen, biophysical, differential scanning fluorimetry, uHTS; Glutamate receptor ionotropic, NMDA 3A (GRIN3A) ligand-binding domain; NR3A LBD differential scanning fluorimetry, Tm shift; 0% = protein alone, 100% = glycine-bound protein; Tm shift relative to glycine control, % at 25 µM; 2.5% of 340,000 active; AID 1259313, 2017;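 active means melting temperature shift of at least 10% of the positive control shift, at one fixed dose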
AI-2 QS mod: Vibrio harveyi AI-2 quorum sensing modulators, primary screen, JMH597 strain, luminescence/OD600 ratio; Vibrio harveyi JMH597 AI-2 luminescence/OD600 ratio, 9 h; stronger effect = lower value; strain lacks LuxN and CqsS sensors; 0 = neutral-control median; activity change, % at 7.5 µM; 0.4% of 300,000 active; in the data active means activity change below about -75%, passing the limit was not always enough;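 further: luminescence divided by OD600 gain over 9 h not by final OD600 alone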
NTR1 ag: agonists of human NTR1, primary screen, imaging, U2OS cells, beta-arrestin-GFP, high content. Neurotensin receptor type 1 (Homo sapiens), P30989. activation, % at 20 µM. 0.17% of 330,000 active. NTR1-U2OS beta-arrestin-GFP spot imaging, agonist mode. AID 493036, 2011;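 active means activation at or above 40% of the spot to cytoplasm intensity ratio, with at least 20 cells analyzed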
SUMO Mot1 rescue: yeast Mot1-301 growth rescue at high temperature, primary screen, SUMOylation pathway inhibitor project, S. cerevisiae, ATP luminescence, 38.5C. S. cerevisiae Mot1-301 growth rescue; percent above DMSO median, 100 means doubled. growth rescue, % at 18.8 µM. 1% of 320,000 active;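 active means every valid replicate shows activation above 250% relative to neutral control wells; inactive means the rest, any valid replicate at or below 250%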
A number is an active result; i = inactive; nt = not tested or not shown.

SMILES	AHR act	Cardio protect	NR3A LBD binder	AI-2 QS mod	NTR1 ag	SUMO Mot1 rescue
COc1cccc(-c2c(C(=O)N/N=C(\C)c3ccc(Cl)s3)nnn2-c2nonc2N)c1	i	i	11	i	i	i
Cn1ncc(C(=O)Nc2ccc(Cl)cc2)c1C(F)(F)F	i	i	i	i	i	i
O=C1N=C(N2CCOCC2)SC1=Cc1ccco1	nt	i	i	nt	nt	nt
NC(=O)c1c(/N=C/c2cccs2)sc2c1CCCC2	70	i	i	i	i	i
O=C(Nc1cccc2cccnc12)c1ccccc1Cl	i	i	i	i	i	332.5
Cc1ccc2nc(SCC(=O)Nc3ccc(C)c([N+](=O)[O-])c3)[nH]c2c1	86	i	i	i	i	i
C=CCN(CC=C)Cc1cc(=O)oc2cc(OC)ccc12	nt	i	nt	nt	nt	nt
COc1ccccc1/C=C/C(=O)c1cc(Br)ccc1OC(=O)c1ccco1	74	i	i	i	i	i
O=C(NNC(=O)C1CC1)c1ccc(F)cc1F	i	i	i	nt	i	i
CC1=NN(c2nc(-c3ccc(C)cc3)cs2)C(=O)C1N=Nc1ccccc1O (stereo not given)	50.6	i	10.6	i	i	i
CCOc1cc(NC(=O)C2CC2)c(OCC)cc1NC(=O)c1ccccn1	i	52.7	i	i	i	i
Cc1ccc(OCC(=O)NCCNC(=O)c2ccco2)cc1	i	i	i	i	i	348
Cc1nn(-c2ccccc2)c(=O)c2ccccc12	61	i	i	i	i	i
CC(C)n1nc(Cc2cccc3ccccc23)c(C#N)c1N	62	i	i	i	i	i
COCCC(=O)NC1CCCc2c1cnn2-c1cccc(C)c1C (stereo not given)	i	i	i	i	i	i
O=C(/C=C/c1cccc(Cl)c1)Nn1c(-c2cccs2)nc2ccccc2c1=O	i	i	17	i	i	i
O=[N+]([O-])c1cc([N+](=O)[O-])c2n[nH]c(-c3ccccc3)c2c1	i	i	i	i	i	i
Nc1ncnc2c(C3OC(CO)C(O)C3O)c[nH]c12 (stereo not given)	nt	i	i	nt	nt	nt
O=C(COc1cc(F)ccc1[N+](=O)[O-])Nc1cccc(S(=O)(=O)NC2=NCCC2)c1	i	i	i	nt	i	i
COc1ccc(S(=O)(=O)N2CCC(C(=O)Oc3ccc(C)cc3)CC2)cc1OC	i	i	i	i	i	i
CC1CCCCN1CCCNC(=O)CN1C(=O)c2cccnc2Oc2ccccc21 (stereo not given)	i	i	i	i	i	i
COc1cccc(CN2CCNC(=O)C2CC(=O)NCCCC2CCCC2)c1OC (stereo not given)	i	i	i	i	i	i
Cc1cc(/C=C(\C#N)C(=O)NCc2ccco2)c(C)n1-c1cccnc1	70	i	i	i	i	i
O=C1NC(=O)C2(CCCc3c([N+](=O)[O-])cccc32)N1 (stereo not given)	nt	i	nt	nt	nt	nt
Oc1ccc(Nc2ncnc3c2oc2ccccc23)cc1	i	i	16.4	i	i	i
SMILES	AHR act	Cardio protect	NR3A LBD binder	AI-2 QS mod	NTR1 ag	SUMO Mot1 rescue
CCCCOC(=O)Nc1ccc(S(=O)(=O)Nc2ccc([N+](=O)[O-])cc2)cc1	i	i	17	i	i	i
O=c1c2cc(Cl)ccc2[nH]c(=S)n1Cc1ccco1	i	i	i	i	i	i
O=C1NC(=O)/C(=C\c2ccsc2)N1	i	i	i	i	i	i
Fc1cc(NC(=S)NCc2ccc(CNC(=S)Nc3ccc(Cl)c(F)c3)cc2)ccc1Cl	i	i	94	i	i	i
C[C@H](O)[C@@H]1C(=O)N2CCc3c([nH]c4ccccc34)[C@@H]2C[C@@H]1N(C)Cc1ccc2c(c1)OCO2	nt	i	nt	nt	nt	nt
CN(C)S(=O)(=O)c1ccc(Cl)c(NC(=O)COc2ccccc2[N+](=O)[O-])c1	i	i	13	i	i	i
O=C(O)C(Cc1cccs1)c1cccs1 (stereo not given)	nt	i	i	nt	nt	nt
CCOc1ccc(Oc2ccc(NS(=O)(=O)c3ccc(CCC(=O)O)cc3)cc2)cc1	nt	i	nt	nt	nt	nt
C=C1CCC[C@]2(C)C[C@H]3OC(=O)C(CNCCN(CC)CC)[C@H]3CC12 (stereo not given in full)	i	i	i	i	i	i
CN1C(=O)c2ccc(N3CCCC3)cc2C1=O	i	i	i	i	i	i
COc1ccc(N2CCN(S(=O)(=O)c3c(C)n(C)c(=O)n(C)c3=O)CC2)cc1	i	i	11	i	i	i
Cc1ccc2c(c1)-c1nc3ccccc3cc1C2=NC1CCCCC1	79	i	i	nt	nt	i
CC1(C)CC(NCCN2CCN(C3=CC(=C(C#N)C#N)CC(C)(C)C3)CC2)=CC(=C(C#N)C#N)C1	i	56	i	i	i	i
O=C1NC2(Nc3ccccc31)C(=O)Nc1ccccc12 (stereo not given)	51.1	i	i	i	i	i
CCOC(=O)c1nc(N2CCN(C(=O)OCC)CC2)c2c3c(sc2n1)CCCC3	i	62	i	i	i	i
CC(Oc1ccccc1)C(=O)Nc1nc(-c2ccncc2)cs1 (stereo not given)	47	i	i	nt	i	i
COc1ccc2[nH]c(C(=O)NCc3ccccc3)c(C)c2c1	i	i	i	i	i	i
O=C(CN1CCCC1)Nc1c2c(nc3ccccc13)N(Cc1ccccc1)CC2	71.2	i	i	i	i	i
CCCc1ccc(OCc2ccc(C(=O)NCc3cccnc3)o2)c(OC)c1	50.5	i	i	i	i	i
Cc1ccc(/C=N/NC(=O)c2ccco2)s1	i	i	i	i	i	i
O=S(=O)(c1cccc(-c2nc3n(n2)Cc2ccccc2-3)c1)N1CCCCC1	i	i	i	i	i	i
O=[N+]([O-])c1cccc(C(=Nc2cccc(Cl)c2)NO)c1	88	i	i	i	i	i
O=C1C2C3CCC(CC3)C2C(=O)N1c1ccccc1 (stereo not given)	i	i	i	i	i	i
Oc1ccc(C2=Nn3c(nnc3-c3ccco3)SC2)cc1O	i	69	i	i	i	i
CCC1=[N+](C)CCn2c(C)ccc21	i	i	i	i	i	i
CN(c1ccccc1)S(=O)(=O)c1cccc(NC(=O)CN2C(=O)NC3(CCCC3)C2=O)c1	nt	i	i	nt	i	nt
CCOC(=O)c1ccc(N2C(=O)c3n[nH]c(-c4ccco4)c3C2c2cccc([N+](=O)[O-])c2)cc1 (stereo not given)	i	i	24	i	i	i
S=c1nc(-c2ccccc2)[nH]c2ccc(Br)cc12	53	i	i	i	i	i
COc1ccc2[nH]cc(CCNC(=O)c3ccco3)c2c1	i	i	i	nt	i	i
Nc1nn2c(-c3ccccc3)cc(=O)[nH]c2c1N=Nc1ccc(Br)cc1	nt	i	25	nt	nt	nt
